Test results: ChEMBL document CHEMBL1961873, “Compounds: GSK PKIS; Assays: Nanosyn kinase panel” (2012)

Legend:
[1] = molecular target: Tyrosine-protein kinase SYK (Homo sapiens) (UniProt P43405); conditions: at 1 µM
[2] = molecular target: T1, Tyrosine-protein kinase Tec (Homo sapiens) (UniProt P42680); conditions: at 0.1 µM
T1 sequence (whole entry): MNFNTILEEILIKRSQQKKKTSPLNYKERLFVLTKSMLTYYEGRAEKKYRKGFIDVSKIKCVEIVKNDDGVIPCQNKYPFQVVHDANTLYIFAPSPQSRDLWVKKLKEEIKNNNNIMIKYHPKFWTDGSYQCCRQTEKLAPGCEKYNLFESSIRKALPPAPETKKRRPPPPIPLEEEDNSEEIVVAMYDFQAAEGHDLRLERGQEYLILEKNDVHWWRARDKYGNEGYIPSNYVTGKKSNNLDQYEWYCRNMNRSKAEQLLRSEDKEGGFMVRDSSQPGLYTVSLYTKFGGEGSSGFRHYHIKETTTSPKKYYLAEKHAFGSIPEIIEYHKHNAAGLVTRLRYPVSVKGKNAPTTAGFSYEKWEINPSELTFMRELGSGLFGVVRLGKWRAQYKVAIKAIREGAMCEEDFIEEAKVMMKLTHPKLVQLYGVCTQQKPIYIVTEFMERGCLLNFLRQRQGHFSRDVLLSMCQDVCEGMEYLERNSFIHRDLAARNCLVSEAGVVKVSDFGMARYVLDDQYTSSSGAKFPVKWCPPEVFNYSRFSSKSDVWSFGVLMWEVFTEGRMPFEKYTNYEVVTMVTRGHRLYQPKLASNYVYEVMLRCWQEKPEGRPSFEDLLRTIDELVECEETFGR

[3] = molecular target: T1, Tyrosine-protein kinase Tec (Homo sapiens); conditions: at 1 µM
[4] = molecular target: Angiopoietin-1 receptor (Homo sapiens) (UniProt Q02763); conditions: at 0.1 µM
Sequence of Angiopoietin-1 receptor (Homo sapiens) (Q02763 whole entry): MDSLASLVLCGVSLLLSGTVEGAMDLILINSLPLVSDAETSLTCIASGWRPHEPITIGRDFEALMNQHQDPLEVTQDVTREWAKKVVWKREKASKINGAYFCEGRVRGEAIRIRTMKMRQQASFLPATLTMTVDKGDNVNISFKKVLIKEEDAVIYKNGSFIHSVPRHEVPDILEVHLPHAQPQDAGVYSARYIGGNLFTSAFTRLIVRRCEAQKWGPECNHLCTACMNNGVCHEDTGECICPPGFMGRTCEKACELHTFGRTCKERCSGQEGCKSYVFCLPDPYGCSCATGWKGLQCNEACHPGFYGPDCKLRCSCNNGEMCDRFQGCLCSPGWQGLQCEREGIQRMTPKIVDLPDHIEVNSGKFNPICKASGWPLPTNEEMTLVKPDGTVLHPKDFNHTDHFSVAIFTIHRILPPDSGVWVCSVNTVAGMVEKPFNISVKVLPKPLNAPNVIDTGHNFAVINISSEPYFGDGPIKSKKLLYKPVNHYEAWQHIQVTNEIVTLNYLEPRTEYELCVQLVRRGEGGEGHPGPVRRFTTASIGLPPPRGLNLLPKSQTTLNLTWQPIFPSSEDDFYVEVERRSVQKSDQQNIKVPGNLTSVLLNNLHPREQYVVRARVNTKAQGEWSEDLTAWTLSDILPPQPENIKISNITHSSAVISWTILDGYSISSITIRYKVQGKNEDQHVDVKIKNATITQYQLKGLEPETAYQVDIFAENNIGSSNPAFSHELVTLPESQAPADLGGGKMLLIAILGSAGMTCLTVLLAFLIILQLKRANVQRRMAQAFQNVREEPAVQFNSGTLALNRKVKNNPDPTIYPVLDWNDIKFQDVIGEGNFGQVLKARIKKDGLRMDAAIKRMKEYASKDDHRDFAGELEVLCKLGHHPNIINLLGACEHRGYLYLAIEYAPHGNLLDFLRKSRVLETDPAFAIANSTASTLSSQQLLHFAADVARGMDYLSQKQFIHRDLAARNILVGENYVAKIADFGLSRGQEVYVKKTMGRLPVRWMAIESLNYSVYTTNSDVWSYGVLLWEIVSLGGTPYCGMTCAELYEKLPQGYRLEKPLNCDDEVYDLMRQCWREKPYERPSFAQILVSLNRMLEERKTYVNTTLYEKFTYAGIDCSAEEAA

[5] = molecular target: Angiopoietin-1 receptor (Homo sapiens) (UniProt Q02763); conditions: at 1 µM
[6] = molecular target: T2, Non-receptor tyrosine-protein kinase TNK1 (Homo sapiens) (UniProt Q13470); conditions: at 0.1 µM
T2 sequence (whole entry): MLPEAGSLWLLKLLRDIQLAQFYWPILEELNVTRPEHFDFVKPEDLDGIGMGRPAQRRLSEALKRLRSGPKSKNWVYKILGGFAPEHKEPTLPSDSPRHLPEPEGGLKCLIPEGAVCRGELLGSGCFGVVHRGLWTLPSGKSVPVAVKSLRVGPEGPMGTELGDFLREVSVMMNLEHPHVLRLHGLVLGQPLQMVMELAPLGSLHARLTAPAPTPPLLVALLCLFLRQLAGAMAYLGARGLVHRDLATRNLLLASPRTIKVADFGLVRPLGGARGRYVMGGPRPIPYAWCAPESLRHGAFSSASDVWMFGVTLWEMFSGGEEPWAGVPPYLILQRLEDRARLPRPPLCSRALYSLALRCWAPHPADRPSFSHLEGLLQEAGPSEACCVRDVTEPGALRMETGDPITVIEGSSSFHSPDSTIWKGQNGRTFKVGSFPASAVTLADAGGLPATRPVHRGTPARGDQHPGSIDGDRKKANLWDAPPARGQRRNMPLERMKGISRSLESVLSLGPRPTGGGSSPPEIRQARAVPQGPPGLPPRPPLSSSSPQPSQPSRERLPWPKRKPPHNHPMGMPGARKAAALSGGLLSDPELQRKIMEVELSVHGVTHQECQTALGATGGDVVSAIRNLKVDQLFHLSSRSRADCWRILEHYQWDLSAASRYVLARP

[7] = molecular target: T2, Non-receptor tyrosine-protein kinase TNK1 (Homo sapiens); conditions: at 1 µM
[8] = molecular target: Activated CDC42 kinase 1 (Homo sapiens) (UniProt Q07912); conditions: at 0.1 µM
Sequence of Activated CDC42 kinase 1 (Homo sapiens) (Q07912 whole entry, looked up): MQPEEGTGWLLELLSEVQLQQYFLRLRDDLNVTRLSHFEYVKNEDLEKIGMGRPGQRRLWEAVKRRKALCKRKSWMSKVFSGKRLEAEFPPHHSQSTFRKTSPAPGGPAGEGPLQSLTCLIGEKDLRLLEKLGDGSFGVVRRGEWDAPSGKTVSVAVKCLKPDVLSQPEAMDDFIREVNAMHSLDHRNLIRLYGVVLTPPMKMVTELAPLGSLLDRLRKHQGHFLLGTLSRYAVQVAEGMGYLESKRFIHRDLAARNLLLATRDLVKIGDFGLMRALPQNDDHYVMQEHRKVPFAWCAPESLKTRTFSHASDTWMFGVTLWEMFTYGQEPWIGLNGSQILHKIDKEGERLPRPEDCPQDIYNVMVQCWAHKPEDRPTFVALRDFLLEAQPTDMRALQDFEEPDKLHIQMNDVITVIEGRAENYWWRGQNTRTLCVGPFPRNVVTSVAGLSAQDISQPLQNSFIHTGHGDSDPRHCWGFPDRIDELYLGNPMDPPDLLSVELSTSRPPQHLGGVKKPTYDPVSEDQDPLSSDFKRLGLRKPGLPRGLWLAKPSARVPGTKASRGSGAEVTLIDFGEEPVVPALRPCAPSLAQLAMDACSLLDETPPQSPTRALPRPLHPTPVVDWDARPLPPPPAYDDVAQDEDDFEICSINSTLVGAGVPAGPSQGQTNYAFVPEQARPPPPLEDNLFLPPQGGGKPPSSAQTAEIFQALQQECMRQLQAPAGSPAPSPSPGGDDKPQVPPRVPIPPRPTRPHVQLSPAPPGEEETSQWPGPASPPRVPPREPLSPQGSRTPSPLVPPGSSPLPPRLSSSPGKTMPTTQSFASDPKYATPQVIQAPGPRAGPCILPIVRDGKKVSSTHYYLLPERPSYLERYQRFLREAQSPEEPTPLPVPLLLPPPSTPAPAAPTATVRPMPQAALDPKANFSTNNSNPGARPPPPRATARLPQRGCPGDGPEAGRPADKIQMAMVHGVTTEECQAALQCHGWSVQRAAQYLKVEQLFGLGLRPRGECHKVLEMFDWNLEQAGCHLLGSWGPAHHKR

[9] = molecular target: Activated CDC42 kinase 1 (Homo sapiens) (UniProt Q07912); conditions: at 1 µM
[10] = molecular target: High affinity nerve growth factor receptor (Homo sapiens) (UniProt P04629); conditions: at 0.1 µM
Sequence of High affinity nerve growth factor receptor (Homo sapiens) (P04629 33-796 limits assumed): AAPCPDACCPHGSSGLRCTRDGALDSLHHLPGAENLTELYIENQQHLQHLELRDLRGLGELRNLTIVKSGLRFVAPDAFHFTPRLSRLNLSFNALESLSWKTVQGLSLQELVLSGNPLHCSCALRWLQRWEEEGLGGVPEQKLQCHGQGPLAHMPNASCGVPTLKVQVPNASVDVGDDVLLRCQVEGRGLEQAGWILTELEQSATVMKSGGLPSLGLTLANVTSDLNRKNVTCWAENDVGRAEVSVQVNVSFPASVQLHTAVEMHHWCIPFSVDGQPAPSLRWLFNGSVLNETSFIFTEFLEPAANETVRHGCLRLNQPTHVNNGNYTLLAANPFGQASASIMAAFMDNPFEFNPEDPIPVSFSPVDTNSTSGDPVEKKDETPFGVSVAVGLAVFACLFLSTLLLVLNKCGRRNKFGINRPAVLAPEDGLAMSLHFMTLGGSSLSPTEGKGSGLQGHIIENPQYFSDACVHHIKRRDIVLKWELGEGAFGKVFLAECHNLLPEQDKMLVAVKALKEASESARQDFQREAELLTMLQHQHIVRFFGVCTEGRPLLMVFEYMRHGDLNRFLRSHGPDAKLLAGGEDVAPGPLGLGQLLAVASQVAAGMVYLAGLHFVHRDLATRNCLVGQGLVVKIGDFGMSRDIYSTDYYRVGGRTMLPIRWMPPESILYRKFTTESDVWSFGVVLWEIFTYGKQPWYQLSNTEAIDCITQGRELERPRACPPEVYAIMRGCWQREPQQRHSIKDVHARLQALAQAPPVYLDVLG

[11] = molecular target: High affinity nerve growth factor receptor (Homo sapiens) (UniProt P04629); conditions: at 1 µM
[12] = molecular target: BDNF/NT-3 growth factors receptor (Homo sapiens) (UniProt Q16620); conditions: at 0.1 µM
Sequence of BDNF/NT-3 growth factors receptor (Homo sapiens) (Q16620 32-822 limits assumed): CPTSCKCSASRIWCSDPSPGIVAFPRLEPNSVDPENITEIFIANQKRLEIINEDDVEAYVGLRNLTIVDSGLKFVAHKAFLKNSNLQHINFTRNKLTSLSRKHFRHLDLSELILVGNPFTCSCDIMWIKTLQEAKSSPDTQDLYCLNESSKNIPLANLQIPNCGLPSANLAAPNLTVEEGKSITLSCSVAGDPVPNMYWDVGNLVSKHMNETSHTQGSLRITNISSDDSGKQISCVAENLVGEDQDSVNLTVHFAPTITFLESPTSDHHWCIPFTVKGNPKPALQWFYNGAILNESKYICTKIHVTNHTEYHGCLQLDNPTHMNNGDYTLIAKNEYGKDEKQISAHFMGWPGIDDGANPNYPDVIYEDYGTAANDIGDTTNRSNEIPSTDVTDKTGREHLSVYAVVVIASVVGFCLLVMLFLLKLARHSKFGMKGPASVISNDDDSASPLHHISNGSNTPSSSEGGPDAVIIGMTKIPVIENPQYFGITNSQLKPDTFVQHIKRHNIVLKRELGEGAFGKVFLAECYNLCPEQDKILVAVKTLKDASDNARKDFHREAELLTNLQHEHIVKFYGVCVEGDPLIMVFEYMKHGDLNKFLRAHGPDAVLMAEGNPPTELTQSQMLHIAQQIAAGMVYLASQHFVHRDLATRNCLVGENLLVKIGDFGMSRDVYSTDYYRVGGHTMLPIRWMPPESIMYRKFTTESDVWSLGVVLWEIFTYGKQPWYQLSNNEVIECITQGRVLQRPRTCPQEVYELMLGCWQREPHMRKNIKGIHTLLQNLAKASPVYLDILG

[13] = molecular target: BDNF/NT-3 growth factors receptor (Homo sapiens) (UniProt Q16620); conditions: at 1 µM
[14] = molecular target: NT-3 growth factor receptor (Homo sapiens) (UniProt Q16288); conditions: at 0.1 µM
Sequence of NT-3 growth factor receptor (Homo sapiens) (Q16288 32-839 limits assumed): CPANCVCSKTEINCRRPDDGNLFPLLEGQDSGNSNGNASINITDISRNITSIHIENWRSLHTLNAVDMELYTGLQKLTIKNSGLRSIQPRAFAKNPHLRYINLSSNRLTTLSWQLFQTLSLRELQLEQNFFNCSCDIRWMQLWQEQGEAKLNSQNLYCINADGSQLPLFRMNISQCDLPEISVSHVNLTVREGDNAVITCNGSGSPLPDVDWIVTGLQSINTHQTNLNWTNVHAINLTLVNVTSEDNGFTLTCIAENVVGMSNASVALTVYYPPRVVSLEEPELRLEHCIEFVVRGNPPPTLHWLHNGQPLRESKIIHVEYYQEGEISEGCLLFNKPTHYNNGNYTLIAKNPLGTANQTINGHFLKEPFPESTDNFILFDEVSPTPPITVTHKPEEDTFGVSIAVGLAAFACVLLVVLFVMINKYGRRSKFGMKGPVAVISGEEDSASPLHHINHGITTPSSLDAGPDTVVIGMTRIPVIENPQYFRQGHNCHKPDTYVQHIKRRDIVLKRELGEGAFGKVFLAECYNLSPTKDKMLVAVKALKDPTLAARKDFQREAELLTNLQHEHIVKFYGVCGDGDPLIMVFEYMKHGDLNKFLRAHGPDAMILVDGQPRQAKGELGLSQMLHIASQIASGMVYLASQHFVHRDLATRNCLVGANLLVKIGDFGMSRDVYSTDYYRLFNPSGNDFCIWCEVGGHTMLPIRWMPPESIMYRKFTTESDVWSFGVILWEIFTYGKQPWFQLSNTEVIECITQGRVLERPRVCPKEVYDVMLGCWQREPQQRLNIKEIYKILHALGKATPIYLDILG

[15] = molecular target: NT-3 growth factor receptor (Homo sapiens) (UniProt Q16288); conditions: at 1 µM
[16] = molecular target: T3, Tyrosine-protein kinase TXK (Homo sapiens) (UniProt P42681); conditions: at 0.1 µM
T3 sequence (whole entry): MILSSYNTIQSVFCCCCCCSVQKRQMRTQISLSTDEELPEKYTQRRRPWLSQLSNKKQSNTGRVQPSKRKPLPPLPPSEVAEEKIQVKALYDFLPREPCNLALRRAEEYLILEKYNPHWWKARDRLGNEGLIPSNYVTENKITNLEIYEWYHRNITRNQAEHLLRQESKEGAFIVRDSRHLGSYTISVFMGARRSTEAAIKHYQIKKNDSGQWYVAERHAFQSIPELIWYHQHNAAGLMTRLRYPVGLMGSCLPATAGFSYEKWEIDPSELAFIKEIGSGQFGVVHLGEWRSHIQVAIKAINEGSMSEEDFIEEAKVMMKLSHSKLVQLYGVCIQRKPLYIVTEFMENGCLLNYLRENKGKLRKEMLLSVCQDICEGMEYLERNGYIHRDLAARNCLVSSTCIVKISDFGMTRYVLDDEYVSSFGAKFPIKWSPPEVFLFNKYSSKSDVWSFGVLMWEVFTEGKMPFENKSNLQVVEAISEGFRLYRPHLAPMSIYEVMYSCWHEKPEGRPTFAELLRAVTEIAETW

[17] = molecular target: T3, Tyrosine-protein kinase TXK (Homo sapiens); conditions: at 1 µM
[18] = molecular target: Non-receptor tyrosine-protein kinase TYK2 (Homo sapiens) (UniProt P29597); conditions: at 0.1 µM;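 note: each value is a mean of the inhibition readings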
[19] = molecular target: T4, Dual specificity protein kinase TTK (Homo sapiens) (UniProt P33981); conditions: at 1 µM;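 note: reported figures are mean TTK inhibition at 1 µM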
T4 sequence (whole entry): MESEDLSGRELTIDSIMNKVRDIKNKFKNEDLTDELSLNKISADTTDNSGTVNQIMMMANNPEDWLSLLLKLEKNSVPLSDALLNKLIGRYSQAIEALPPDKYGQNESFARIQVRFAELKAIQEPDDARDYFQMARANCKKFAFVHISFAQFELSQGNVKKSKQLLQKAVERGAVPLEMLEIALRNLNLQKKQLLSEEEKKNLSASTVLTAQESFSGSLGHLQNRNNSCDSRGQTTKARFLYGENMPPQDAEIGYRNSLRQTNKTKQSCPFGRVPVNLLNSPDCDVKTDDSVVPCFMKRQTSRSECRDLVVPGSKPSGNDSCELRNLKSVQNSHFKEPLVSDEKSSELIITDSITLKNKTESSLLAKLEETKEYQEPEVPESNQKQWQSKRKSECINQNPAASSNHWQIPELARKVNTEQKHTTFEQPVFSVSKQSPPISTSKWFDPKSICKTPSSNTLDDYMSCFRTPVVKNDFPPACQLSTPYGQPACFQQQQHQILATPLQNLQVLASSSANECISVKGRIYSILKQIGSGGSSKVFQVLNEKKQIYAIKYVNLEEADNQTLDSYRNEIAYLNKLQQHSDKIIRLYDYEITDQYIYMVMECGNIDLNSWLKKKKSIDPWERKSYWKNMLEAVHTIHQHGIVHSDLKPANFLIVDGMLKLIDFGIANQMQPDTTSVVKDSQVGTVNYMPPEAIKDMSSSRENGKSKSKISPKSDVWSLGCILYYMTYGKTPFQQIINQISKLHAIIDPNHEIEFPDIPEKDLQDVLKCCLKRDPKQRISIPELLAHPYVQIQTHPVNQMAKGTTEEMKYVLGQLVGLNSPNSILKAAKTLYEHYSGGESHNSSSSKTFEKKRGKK

[20] = molecular target: T5, Aurora kinase A (Homo sapiens) (UniProt O14965); conditions: at 0.1 µM;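 note: each reported value is a mean percent inhibition of Aurora-A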
T5 sequence (whole entry): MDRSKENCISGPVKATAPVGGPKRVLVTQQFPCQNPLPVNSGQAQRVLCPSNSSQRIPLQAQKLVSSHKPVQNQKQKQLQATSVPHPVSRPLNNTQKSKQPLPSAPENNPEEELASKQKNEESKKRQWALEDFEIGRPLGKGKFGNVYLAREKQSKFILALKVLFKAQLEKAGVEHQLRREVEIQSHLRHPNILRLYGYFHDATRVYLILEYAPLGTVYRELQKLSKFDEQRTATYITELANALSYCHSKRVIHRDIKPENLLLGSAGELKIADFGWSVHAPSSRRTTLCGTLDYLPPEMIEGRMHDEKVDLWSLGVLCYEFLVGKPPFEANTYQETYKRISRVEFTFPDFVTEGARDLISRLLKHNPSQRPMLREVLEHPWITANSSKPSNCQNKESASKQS

Structure (SMILES)	inhibition [1] [%]	inhibition [2] [%]	inhibition [3] [%]	inhibition [4] [%]	inhibition [5] [%]	inhibition [6] [%]	inhibition [7] [%]	inhibition [8] [%]	inhibition [9] [%]	inhibition [10] [%]	inhibition [11] [%]	inhibition [12] [%]	inhibition [13] [%]	inhibition [14] [%]	inhibition [15] [%]	inhibition [16] [%]	inhibition [17] [%]	inhibition [18] [%]	inhibition [19] [%]	inhibition [20] [%]
CCn1c(-c2nonc2N)nc2c(C#CC(C)(C)O)nc(CN3CCCC3)cc21	-0.03	-0.24	1.81	2.79	3.96	-0.12	-4.05	-0.98	-1.32	-2.07	-1.66	-0.98	-0.47	-1.68	-2.34	1.55	2.08	3.47	5.1	0.54
O=C1NC(=O)C(c2ccccc2Cl)=C1Nc1cccc(O)c1	-0.68	3.78	4.55	1.47	5.97	3.82	2.57	1.29	3.26	4.19	0.59	1.19	1.88	0.46	4.4	3.39	4.53	-5.26	-9.72	3.17
COc1ccc2cc(-c3c(-c4ccncc4)nc(-c4ccc([S+](C)[O-])cc4)n3C)ccc2c1 (stereo not given)	-1.16	4.18	5.59	53.3	83.2	4.52	8.26	0.59	0.47	2.78	1.74	0.67	1.15	0.11	1.86	1.4	4.06	-2.53	7.86	3.45
CN(C)c1cc2c(Nc3ccc4nc(Cc5ccccc5)[nH]c4c3)ncnc2cn1	1.5	5.94	11.9	3.86	4.47	6.39	21	1.01	4.65	4.28	3.31	3.89	2.87	3.93	4.24	8.4	13.7	-8.04	32.2	3.28
COc1ccc(-c2ccncc2)cc1C(N)=O	0.26	6.14	5.31	5.23	6.4	3.12	5.16	1.17	2.39	1.19	6.42	3.52	3.6	4.78	4.79	4.98	5.36	-2.48	8.41	2.92
NC(=O)c1cccc(Nc2nccc(Nc3cccc4[nH]ncc34)n2)c1	25.4	17.4	62.5	9.12	47.5	6.88	58.3	5.44	47.8	0.29	6.83	0.06	14.1	1.25	12.9	15.8	55.1	4.66	9.28	36.4
